PNC inhibitor – blocks assembly of the perinucleolar compartment | activity change (PNC), negative = inhibition, % at 10 µM | 3.1% of 140,000 active | PC3M PTB-GFP, PNC prevalence imaging, 16 h; stronger effect = lower value;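 active = readout at or below -70, meaning at least 70% loss of cells showing the perinucleolar compartment, a nuclear body marking cancer cells; inconclusive = readout between -30 and a set limit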;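 note: plate controls were DMSO wells for no effect and camptothecin positive control wells for full effect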
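Compounds are pinned in duplicate onto adhered PC3M cells stably expressing GFP-tagged PTB and incubated 16 h at 37 C. Cells are then fixed, nuclei stained with Hoechst, and PNC-positive cells counted.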
IMPase inh – cell-permeable inhibitors of inositol monophosphatase (IMPase) | CHO-M1 cells, IP1 accumulation, HTRF TR-FRET ratio | 120,000 tested, under 10 active | AID 901 | inhibition (IP1 accumulation), % at 46.1 µM | P97697; active = well fitted curve in the direction sought with a large enough effect in the signal ratio, not every such curve was filed as active; inconclusive = small, poorly fitted or top-dose-only effect, or a change in a side signal; inactive = no such curve, though single readings can be large or run the other way; the % refers to the signal ratio;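 note: cells stimulated with carbachol in lithium chloride buffer; plate controls were DMSO basal wells for no effect and reference inhibitor wells for full effect; higher means more IMPase inhibition seen as more IP1 and lower FRET ratio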
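Carbachol-driven Gq signalling in CHO-M1 cells (2000/well) generates IP1. Compounds that block IMPase raise IP1 and so reduce the FRET signal from Eu-anti-IP1 and d2-IP1 after a 10 min room-temperature lysis.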
ALOX12 inhib – blocks human 12-lipoxygenase activity; purified 12-hLO, xylenol orange hydroperoxide absorbance; AID 1452; P18054; 0.12% of 150,000 active; Potency, µM (series often up to 57.1 µM), for the others: top-dose activity change, negative = inhibition, hits mostly inhibitors; note: potency is the fitted concentration of half-maximal effect; nearly all actives have a fitted effect of over 55% in size
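Xylenol orange chromogenic assay: hydroperoxide from 12hLO oxidises Fe(II), giving red-shifted Fe(III)-XO absorbance. Conditions: 150 nM enzyme, 40 uM arachidonic acid, 25 mM Hepes pH 7.0, 0.01% Triton X-100, 30 min, room temperature.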
15-hLO-2 inh – blocks human 15-lipoxygenase 2 activity; O15296; purified 15hLO-2, xylenol orange hydroperoxide absorbance; Potency, µM (highest dose often 57.1 µM), without a hit: at the top dose activity change, negative = inhibition, most hits filed as inhibitors; 0.56% of 110,000 active; note: potency is the fitted concentration of half-maximal effect; nearly all actives have a fitted effect of over 60% in size
Target sequence (O15296 whole entry, looked up): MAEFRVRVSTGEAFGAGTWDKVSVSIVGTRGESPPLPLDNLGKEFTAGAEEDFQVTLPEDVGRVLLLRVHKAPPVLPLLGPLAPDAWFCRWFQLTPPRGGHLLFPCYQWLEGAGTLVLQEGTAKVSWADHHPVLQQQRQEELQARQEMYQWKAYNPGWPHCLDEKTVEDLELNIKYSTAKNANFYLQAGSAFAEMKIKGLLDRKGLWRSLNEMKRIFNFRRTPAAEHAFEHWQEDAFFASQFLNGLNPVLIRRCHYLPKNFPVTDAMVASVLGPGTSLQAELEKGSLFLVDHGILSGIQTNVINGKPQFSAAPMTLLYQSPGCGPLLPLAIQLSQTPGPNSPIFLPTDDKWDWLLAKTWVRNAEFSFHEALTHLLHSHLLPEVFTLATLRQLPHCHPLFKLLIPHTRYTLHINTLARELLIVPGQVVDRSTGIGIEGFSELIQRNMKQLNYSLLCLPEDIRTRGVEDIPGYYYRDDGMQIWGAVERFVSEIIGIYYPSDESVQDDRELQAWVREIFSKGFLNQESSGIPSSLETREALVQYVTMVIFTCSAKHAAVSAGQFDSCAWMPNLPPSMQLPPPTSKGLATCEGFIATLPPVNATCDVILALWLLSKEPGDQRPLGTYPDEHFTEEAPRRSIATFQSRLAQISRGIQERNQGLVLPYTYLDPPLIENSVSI
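Read-out: hydroperoxide product oxidises ferrous iron, measured as xylenol orange complex via the 573-to-405 nm absorbance ratio after 30 min. Reaction: 50 nM enzyme, 15 min compound preincubation, 45 uM arachidonic acid, 90 min RT, Hepes pH 7.5 with Triton X-100.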
IMPase Li cell – IMPase inhibition in cells with lithium potentiation; CHO-M1 cells, IP1 TR-FRET (IP-One), carbachol + lithium; Potency, µM (highest dose often 59.4 µM), inactives show at the highest dose activity, negative = IMPase inhibition, actives largely listed as inhibitors; 0.35% of 210,000 active;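 note: IP1 builds up when IMPase is blocked and the TR-FRET signal falls; potency is the fitted concentration of half-maximal effect; plate controls were basal vehicle for no effect and high inhibitor control for full effect; nearly all actives have a fitted effect of over 50% in size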
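CHO-M1, 2000 cells/well, 16–30 h culture; cpd + low Li+, 30 min 37C; lysis with d2-IP1/Eu-anti-IP1 Ab, 10 min RT; TR-FRET 665/620 ratio and 620 channel; AC50 via Hill.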
* = called active by the depositor; [ ] = another dose, or the depositor's remark. Many of the other results were omitted from the sample, so hits are more common in it than they were. Unless noted, calls come from the whole dose curve; as a rule, active = well fitted curve in the direction sought with a large enough effect; inconclusive = small, poorly fitted or top-dose-only effect, or another doubt; inactive = no such curve, though single readings can be large; an effect the other way counts as inactive or inconclusive. Unless noted, % is set by controls: 0 for no effect and ±100 for the full control effect.

Results for O=C(/C=C/c1c(Cl)cccc1Cl)n1cccn1 ?
PNC inhibitor: -95*; IMPase inh: 12; ALOX12 inhib: -6%; IMPase Li cell: 5%

What do the screens show for `COc1cccc(C2(c3cccc(OC)c3)CC2C(=O)Nc2ccccc2Cl)c1` (stereo not given)?
PNC inhibitor: -82*; IMPase inh: 6; ALOX12 inhib: 2%; IMPase Li cell: 9%

Results for COc1ccccc1NC(=O)c1csc(-n2nc(C)cc2C(F)(F)F)n1 ?
PNC inhibitor: -9; IMPase inh: 3; ALOX12 inhib: -7%; 15-hLO-2 inh: 3%; IMPase Li cell: -9%[38.3 µM]

Results for COCC(=O)N1CCC2(CC1)CCN(C(c1ccccc1)c1ccccc1)CC2 ?
ALOX12 inhib: 2%; 15-hLO-2 inh: 2%; IMPase Li cell: 16%

Results for O=C(N/N=C\c1cccc(Cl)c1)c1n[nH]c2c1CCCC2 ?
PNC inhibitor: -24; IMPase inh: 4; ALOX12 inhib: -1%; IMPase Li cell: -1%

How did Ic1ccc2c(c1)N(c1ccccc1)c1cc(Nc3ccc4nc5ccc(I)cc5[n+](-c5ccccc5)c4c3)ccc1N2 do in these assays?
ALOX12 inhib: 0%[11.4 µM]; 15-hLO-2 inh: -15%[11.4 µM]; IMPase Li cell: 6%

Results for C=CCc1cc(C(=O)N2CCCCC2)ccc1O ?
PNC inhibitor: -81*; IMPase inh: 3; ALOX12 inhib: -2%; 15-hLO-2 inh: -1%; IMPase Li cell: -2%[38.3 µM]

What do the screens show for `COc1ccc(-c2cc(C(F)(F)F)c(C#N)c(SCC(=O)Nc3ccccc3F)n2)cc1`?
IMPase inh: -18

How did Nc1nc2c(s1)COc1ccccc1-2 do in these assays?
IMPase Li cell: -3%

How did COc1ccc(CC(=O)Nc2cccc(C)n2)cc1OC do in these assays?
PNC inhibitor: -81*; ALOX12 inhib: -1%; IMPase Li cell: -1%

How did COc1cc(C(=O)N/N=C/c2cc([N+](=O)[O-])cs2)cc(OC)c1OC do in these assays?
PNC inhibitor: -103*; ALOX12 inhib: 0%; IMPase Li cell: 4%

What do the screens show for `O=C(/C=C/c1ccco1)NC(=S)Nc1ccccc1N1CCOCC1`?
PNC inhibitor: -109*; IMPase inh: 4; ALOX12 inhib: inconclusive; 15-hLO-2 inh: inconclusive; IMPase Li cell: 19%[38.3 µM]

Results for COc1ccc(Oc2nc(SC)nc3ccccc23)cc1 ?
PNC inhibitor: -28; IMPase inh: -8[1.84 µM]; ALOX12 inhib: 3%; 15-hLO-2 inh: -3%[11.4 µM]; IMPase Li cell: 10µM*

What do the screens show for `Cc1ncc(N=Nc2ccccc2Cl)c(-c2ccccc2)n1`?
PNC inhibitor: 29; IMPase inh: 8; ALOX12 inhib: -1%; IMPase Li cell: 6%[38.3 µM]

Results for COc1ccc(NC(=O)Cn2c(=O)n(CCCC(=O)NCc3ccccc3Cl)c(=O)c3ccccc32)c(OC)c1 ?
IMPase inh: -2

What do the screens show for `Cc1ccccc1-c1ccc2ncnc(NCc3cccs3)c2c1`?
15-hLO-2 inh: 38%; IMPase Li cell: 20%

How did CS(=O)(=O)N(CC(=O)N1CCCCCC1)Cc1ccc(Cl)cc1 do in these assays?
PNC inhibitor: -107*; IMPase inh: 0; ALOX12 inhib: -3%; 15-hLO-2 inh: -7%; IMPase Li cell: 7%[38.3 µM]

How did Cc1ccccc1N=C1NC(=O)CS1 do in these assays?
PNC inhibitor: -5; IMPase inh: 4; ALOX12 inhib: 8%; 15-hLO-2 inh: 3%; IMPase Li cell: -2%[38.3 µM]

How did COc1ccc2nc(NCc3ccccc3)[nH]c2c1 do in these assays?
PNC inhibitor: inconclusive; IMPase inh: 6; ALOX12 inhib: 5%; 15-hLO-2 inh: 38%; IMPase Li cell: 20%[38.3 µM]

What do the screens show for `Cc1cccc(NC(=O)c2ccc(S(=O)(=O)C(F)F)cc2)c1C`?
PNC inhibitor: -100*; ALOX12 inhib: -4%; IMPase Li cell: -1%

What do the screens show for `CC(C)OC(=O)[C@@H]1CC[C@H](C)[C@@H](CCCCO)O1`?
IMPase Li cell: 5%

What do the screens show for `Clc1ccc(Nc2nc(-c3ccccc3)c3ccccc3n2)c(Cl)c1`?
IMPase inh: 4

How did COc1cc(C(=O)N2CCN(c3ccc(C)cc3C)CC2)cc(OC)c1OC do in these assays?
PNC inhibitor: -119*; IMPase inh: 2; ALOX12 inhib: -4%; IMPase Li cell: 6%

Results for O=C(Cc1cccs1)Nc1nc2c(s1)CCCC2 ?
PNC inhibitor: -113*; IMPase inh: 0; ALOX12 inhib: -3%; 15-hLO-2 inh: inconclusive; IMPase Li cell: 12%[38.3 µM]

How did CC(C)n1cc(/C=C2/NC(=O)N(c3cccc(Cl)c3)C2=O)c2ccccc21 do in these assays?
PNC inhibitor: -100*; IMPase inh: -3; ALOX12 inhib: -7%; IMPase Li cell: -1%

How did Cc1cccc2c(=O)c(C(=O)NCCCN3CCOCC3)c[nH]c12 do in these assays?
PNC inhibitor: -100*; IMPase inh: -2; ALOX12 inhib: -4%; IMPase Li cell: 2%

What do the screens show for `CSc1ccccc1N=CC1=C(O)CC(C)(C)CC1=O`?
PNC inhibitor: -100*; IMPase inh: -1; ALOX12 inhib: -5%; IMPase Li cell: 4%

How did CSc1nnc2c3ccccc3n(Cc3ccccc3)c2n1 do in these assays?
PNC inhibitor: inconclusive; IMPase inh: inconclusive; ALOX12 inhib: 3%; 15-hLO-2 inh: -11%; IMPase Li cell: inconclusive

Results for CC(C)C[C@@H](CC(=O)N[C@@H](CCC(=O)O)CC(=O)O)NC(=O)[C@@H]1CCCC[C@H]1NC(=O)C[C@@H](NC(=O)C[C@H](CO)NC(=O)[C@@H]1CNCC[C@H]1N)C(C)C ?
ALOX12 inhib: -3%; IMPase Li cell: 12%

What do the screens show for `COc1cc(Cc2ccc(N)c(OC)c2)ccc1N`?
PNC inhibitor: -113*; ALOX12 inhib: -1%; IMPase Li cell: -2%

Results for CN1/C(=C\C(=O)Nc2ccc(F)cc2)C(C)(C)c2ccccc21 ?
PNC inhibitor: -14; IMPase inh: 3; ALOX12 inhib: 3%

What do the screens show for `CCOCC(=O)Nc1nc2ccc(C)cc2s1`?
PNC inhibitor: -100*; IMPase inh: -4; ALOX12 inhib: -5%; IMPase Li cell: 5%

What do the screens show for `CC(C)CC(C(=O)Nn1cnnc1)N1C(=O)c2ccccc2C1=O` (stereo not given)?
PNC inhibitor: -100*; IMPase inh: -1; ALOX12 inhib: -12%; 15-hLO-2 inh: -2%; IMPase Li cell: -13%[38.3 µM]
